Experimental data from PubChem BioAssay (NCI).
The panel holds about 79,000 compounds, 15% with a hit somewhere; the sample as a whole holds those more often. The source made the active and inactive calls. Cut-off read from the data, not from the text of the source: active = growth inhibition above about 70%; inactive = the rest.

Assays:
[1] = NCI Yeast Anticancer Drug Screen. Data for the rad52 strain (AID 147);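 note: 0% = growth of vehicle-treated control cultures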; conditions: S. cerevisiae rad52 mutant growth inhibition, active compounds read high
Outline: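 Measured: yeast growth inhibition. System: strain with a defined DNA damage repair alteration. Reference: vehicle-treated control cultures.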

[2] = NCI Yeast Anticancer Drug Screen. Data for the wt1 strain (AID 149);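 note: 0% = growth of vehicle-treated wt1 cultures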; conditions: S. cerevisiae wt1 strain (SPY 50644) growth inhibition, active compounds read high
Outline: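 Yeast wt1 strain exposed to compounds; growth inhibition measured relative to vehicle-treated controls.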

[3] = NCI Yeast Anticancer Drug Screen. Data for the rad50EPP+ strain (AID 151);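 note: 0% = growth of vehicle-treated control cultures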; conditions: S. cerevisiae rad50 mutant strain, active compounds read high
Outline: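 One strain with a rad50 alteration (rad50EPP+) was compound-treated, its growth then compared to that of vehicle controls.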

[4] = NCI Yeast Anticancer Drug Screen. Data for the mgt1 strain (AID 153); conditions: S. cerevisiae mgt1 mutant growth inhibition, active compounds read high
Outline: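 After exposure of the mgt1 yeast mutant to compound, growth was measured and reported as inhibition compared with vehicle controls.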

[5] = NCI Yeast Anticancer Drug Screen. Data for the rad50 strain (AID 155);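 note: 0% = growth of vehicle-only cultures of the same strain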; conditions: S. cerevisiae rad50 strain growth inhibition, active compounds read high
Outline: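 Yeast carrying a defined DNA repair defect were exposed to test compounds, and growth was compared with vehicle-treated controls to give percent inhibition.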

[6] = NCI Yeast Anticancer Drug Screen. Data for the mec2-1 strain (AID 157); conditions: S. cerevisiae mec2-1 strain, active compounds read high
Outline: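 Test agents were screened against the mec2-1 yeast strain, with defined DNA repair or cell cycle alteration. Growth was scored as inhibition against vehicle-only controls.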

[7] = NCI Yeast Anticancer Drug Screen. Data for the rad14 strain (AID 159);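 note: 0% = growth of vehicle-treated control cultures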; conditions: S. cerevisiae rad14 strain growth inhibition, active compounds read high
Outline: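 Yeast cells carrying a defined DNA-repair defect were exposed to compounds, and growth inhibition was calculated relative to vehicle-treated control cultures.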

[8] = NCI Yeast Anticancer Drug Screen. Data for the sgs1 mgt1 strain (AID 161);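 note: 0% = growth of cultures given vehicle only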; conditions: S. cerevisiae sgs1 mgt1 strain, active compounds read high
Outline: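 Read-out: growth inhibition vs vehicle controls. Cells: mutant yeast strain deficient in DNA damage repair.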

[9] = NCI Yeast Anticancer Drug Screen. Data for the CLN2oe strain (AID 163);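 note: 0% = growth of vehicle-only control cultures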; conditions: S. cerevisiae CLN2oe strain, active compounds read high
Outline: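 Here, growth inhibition in a cell-cycle-altered yeast strain after compound exposure was quantified against vehicle control growth.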

[10] = NCI Yeast Anticancer Drug Screen. Data for the cln2 rad14 strain (AID 165);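 note: 0% = growth equal to vehicle treated cultures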; conditions: S. cerevisiae cln2 rad14 strain, active compounds read high
Outline: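 Growth of compound-exposed yeast (cln2 rad14 genotype) measured and expressed as inhibition relative to vehicle.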

[11] = NCI Yeast Anticancer Drug Screen. Data for the bub3 strain (AID 167); conditions: S. cerevisiae bub3 mutant strain, active compounds read high
Outline: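 Compounds were applied to a genetically altered yeast strain carrying a cell-cycle control defect. Growth inhibition was scored against vehicle-treated controls.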

[12] = NCI Yeast Anticancer Drug Screen. Data for the wt2 strain (AID 169);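 note: 0% = growth of vehicle-treated yeast cultures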; conditions: S. cerevisiae wt2 strain growth inhibition, active compounds read high
Outline: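 Genetically defined yeast strains from a DNA-repair/cell-cycle panel were used. Compound-exposed yeast growth was measured, and the inhibition was calculated relative to vehicle treatment.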

[13] = NCI Yeast Anticancer Drug Screen. Data for the mlh1 strain (AID 171);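 note: 0% = growth of vehicle-treated control cultures of the same strain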; conditions: S. cerevisiae mlh1 strain growth inhibition, active compounds read high
Outline: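 Here the genetically defined yeast mutant is grown with each compound, and the extent to which its growth falls below that of vehicle-exposed cells is reported.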

[14] = NCI Yeast Anticancer Drug Screen. Data for the sgs1 strain (AID 173);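 note: 0% = growth of vehicle-only control cultures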; conditions: S. cerevisiae sgs1 mutant, active compounds read high
Outline: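 Relative growth inhibition, referenced to vehicle, was determined in a yeast strain with a defined alteration affecting DNA damage repair or cell cycle control after compound exposure.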

[15] = NCI Yeast Anticancer Drug Screen. Data for the mlh1 rad18 strain (AID 175); conditions: S. cerevisiae mlh1 rad18 strain growth inhibition, active compounds read high
Outline: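 In this whole-cell yeast screen, a strain with altered DNA damage repair is challenged with compound, and its growth is measured against matched vehicle-treated controls.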

[16] = NCI Yeast Anticancer Drug Screen. Data for the rad18 strain (AID 177); conditions: S. cerevisiae rad18 mutant growth inhibition, active compounds read high
Outline: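 Screen uses a yeast strain with a defined lesion in DNA damage repair; compound effect is read as loss of growth compared to untreated vehicle cultures.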

[17] = at 5.0 µM (retest, dose inferred, filed as 0.5)
[18] = at 50.0 µM (retest, dose inferred, filed as 5.0)

Measured: growth inhibition

Cc1cc(O)c(C(C)C)cc1SC#N
active: [1]; at 100.0 µM 98% | [2]; at 100.0 µM 99% | [3]; at 100.0 µM 89% | [4]; at 100.0 µM 99% | [5]; [17] 91% | [5]; [18] 98% | [5]; at 50.0 µM 89.1% | [5]; at 100.0 µM 98% | [6]; [17] 96% | [6]; [18] 99% | [6]; at 50.0 µM 91.1% | [6]; at 100.0 µM 98% | [7]; at 100.0 µM 99% | [8]; [18] 97% | [8]; at 50.0 µM 91.9% | [9]; at 100.0 µM 98% | [10]; [18] 98% | [10]; at 50.0 µM 90.3% | [11]; [17] 72% | [11]; at 11.0 µM 91% | [11]; [18] 98% | [11]; at 50.0 µM 90.5% | [11]; at 100.0 µM 98% | [12]; at 100.0 µM 98% | [13]; at 100.0 µM 98% | [14]; at 100.0 µM 98% | [15]; [17] 81% | [15]; [18] 99% | [15]; at 50.0 µM 89% | [16]; at 100.0 µM 98%
inactive: [1]; at 1.2 µM 2% | [1]; at 3.7 µM -12% | [1]; at 11.0 µM 62% | [1]; at 33.0 µM 34% | [2]; at 1.2 µM -15% | [2]; at 3.7 µM 1% | [2]; at 11.0 µM 43% | [2]; at 33.0 µM 36% | [3]; at 1.2 µM -12% | [3]; at 3.7 µM -5% | [3]; at 11.0 µM 1% | [3]; at 33.0 µM 10% | [4]; at 1.2 µM -3% | [4]; at 3.7 µM -13% | [4]; at 11.0 µM 54% | [4]; at 33.0 µM 40% | [5]; at 1.2 µM -24% | [5]; at 3.7 µM -15% | [5]; at 11.0 µM 67% | [5]; at 33.0 µM 19% | [6]; at 1.2 µM -26% | [6]; at 3.7 µM -25% | [6]; at 11.0 µM 68% | [6]; at 33.0 µM 24% | [7]; at 1.2 µM -4% | [7]; at 3.7 µM 0% | [7]; at 11.0 µM 55% | [7]; at 33.0 µM 46% | [8]; [17] -5% | [9]; at 1.2 µM 12% | [9]; at 3.7 µM -17% | [9]; at 11.0 µM 68% | [9]; at 33.0 µM 54% | [10]; [17] 65% | [11]; at 1.2 µM 3% | [11]; at 3.7 µM 50% | [11]; at 33.0 µM 34% | [12]; at 1.2 µM -11% | [12]; at 3.7 µM -24% | [12]; at 11.0 µM 52% | [12]; at 33.0 µM 36% | [13]; at 1.2 µM -19% | [13]; at 3.7 µM -5% | [13]; at 11.0 µM 58% | [13]; at 33.0 µM 33% | [14]; at 1.2 µM -30% | [14]; at 3.7 µM -24% | [14]; at 11.0 µM 65% | [14]; at 33.0 µM 28% | [16]; at 1.2 µM 12% | [16]; at 3.7 µM 2% | [16]; at 11.0 µM 59% | [16]; at 33.0 µM 40%

CN(C)/C(=N/C(=S)Nc1ccccc1)SCc1ccccc1
active: [5]; [18] 70% | [5]; at 50.0 µM 99.2% | [6]; [18] 76% | [6]; at 50.0 µM 99.7% | [8]; [18] 91% | [8]; at 50.0 µM 99% | [10]; at 50.0 µM 98.8% | [11]; [18] 86% | [11]; at 50.0 µM 99.5%
inactive: [1]; at 1.2 µM -3% | [1]; at 3.7 µM -4% | [1]; at 11.0 µM -2% | [1]; at 33.0 µM 6% | [1]; at 100.0 µM 12% | [2]; at 1.2 µM -2% | [2]; at 3.7 µM -3% | [2]; at 11.0 µM 0% | [2]; at 33.0 µM 6% | [2]; at 100.0 µM 6% | [3]; at 1.2 µM 0% | [3]; at 3.7 µM 1% | [3]; at 11.0 µM -5% | [3]; at 33.0 µM 1% | [3]; at 100.0 µM 13% | [4]; at 1.2 µM 1% | [4]; at 3.7 µM 2% | [4]; at 11.0 µM 4% | [4]; at 33.0 µM 11% | [4]; at 100.0 µM 16% | [5]; at 1.2 µM -5% | [5]; at 3.7 µM -5% | [5]; [17] -7% | [5]; at 11.0 µM -7% | [5]; at 33.0 µM 8% | [5]; at 100.0 µM 10% | [6]; at 1.2 µM -5% | [6]; at 3.7 µM -5% | [6]; [17] -1% | [6]; at 11.0 µM -4% | [6]; at 33.0 µM 10% | [6]; at 100.0 µM 16% | [7]; at 1.2 µM -4% | [7]; at 3.7 µM -5% | [7]; at 11.0 µM -2% | [7]; at 33.0 µM 13% | [7]; at 100.0 µM 18% | [8]; [17] 11% | [9]; at 1.2 µM -8% | [9]; at 3.7 µM -11% | [9]; at 11.0 µM -13% | [9]; at 33.0 µM -6% | [9]; at 100.0 µM -1% | [10]; [17] -15% | [10]; [18] 44% | [11]; at 1.2 µM -4% | [11]; at 3.7 µM -2% | [11]; [17] 6% | [11]; at 11.0 µM 3% | [11]; at 33.0 µM 8% | [11]; at 100.0 µM 14% | [12]; at 1.2 µM -2% | [12]; at 3.7 µM -2% | [12]; at 11.0 µM 0% | [12]; at 33.0 µM 11% | [12]; at 100.0 µM 14% | [13]; at 1.2 µM -2% | [13]; at 3.7 µM 0% | [13]; at 11.0 µM 3% | [13]; at 33.0 µM 11% | [13]; at 100.0 µM 20% | [14]; at 1.2 µM -3% | [14]; at 3.7 µM 0% | [14]; at 11.0 µM 7% | [14]; at 33.0 µM 25% | [14]; at 100.0 µM 30% | [16]; at 1.2 µM -4% | [16]; at 3.7 µM -1% | [16]; at 11.0 µM 1% | [16]; at 33.0 µM 16% | [16]; at 100.0 µM 24%
